Laboratory results as given in PubChem BioAssay (NCI).
This is part of a sample that, as a whole, favours compounds with a hit. Of some 83,000 tested, about 20% had one in any assay.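 Growth was measured after 48 h exposure to one concentration of compound in 96-well plates. Values under 10 count as active.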 Values without a mark were called inactive. Activity calls are given as the source filed them.

How the values were obtained:
Assay in all cases: NCI-60 one-dose screen, 48 h (100 = growth as untreated, 0 = no growth, -100 = all killed)
HCT-15 colon = conditions: 10 µM unless noted
HT29 colon = conditions: 10 µM unless noted
SNB-19 CNS = conditions: 10 µM unless noted
U251 CNS = conditions: 10 µM unless noted
PC-3 prostate = conditions: 10 µM unless noted
SK-MEL-5 melanoma = conditions: 10 µM unless noted
UACC-62 melanoma = conditions: 10 µM unless noted
SK-MEL-28 melanoma = conditions: 10 µM unless noted
EKVX NSCLC = conditions: 10 µM unless noted
SN12C renal = conditions: 10 µM unless noted
UO-31 renal = conditions: 10 µM unless noted
TK-10 renal = conditions: 10 µM unless noted
ACHN renal = conditions: 10 µM unless noted
CAKI-1 renal = conditions: 10 µM unless noted
CCRF-CEM leukemia = conditions: 10 µM unless noted
MOLT-4 leukemia = conditions: 10 µM unless noted
LOX IMVI melanoma = conditions: 10 µM unless noted
A498 renal = conditions: 10 µM unless noted
SK-MEL-2 melanoma = conditions: 10 µM

Row | SMILES | growth (HCT-15 colon) | growth (HT29 colon) | growth (SNB-19 CNS) | growth (U251 CNS) | growth (PC-3 prostate) | growth (SK-MEL-5 melanoma) | growth (UACC-62 melanoma) | growth (SK-MEL-28 melanoma) | growth (EKVX NSCLC) | growth (SN12C renal) | growth (UO-31 renal) | growth (TK-10 renal) | growth (ACHN renal) | growth (CAKI-1 renal) | growth (CCRF-CEM leukemia) | growth (MOLT-4 leukemia) | growth (LOX IMVI melanoma) | growth (A498 renal) | growth (SK-MEL-2 melanoma)
1 | COc1cc2ncnc(Nc3ccc(F)c(Cl)c3)c2cc1NC(=O)/C=C/CN1CCCCC1 | -49.7% (active) | -63.4% (active) | -47.5% (active) | -77.1% (active) | -58.3% (active) | -99.8% (active) | -84.3% (active) | -85.5% (active) | -40.3% (active) | -76.1% (active) | -90.2% (active) | -88.8% (active) | -97.9% (active) | -85.4% (active) | 6.37% (active) | -13.1% (active) | – | – | –
2 | CNc1ncc2cc(-c3cc(NC(=O)NCCC(C)(C)C)c(F)cc3C)c(C)nc2n1 | 19% | 3.91% (active) | – | 16% | 49.1% | 23.6% | -7.93% (active) | – | 29.4% | 18.6% | 3.87% (active) | -4.98% (active) | 5.23% (active) | 4.36% (active) | 63.1% | 20.6% | -34.1% (active) | -35.4% (active) | –
3 | CCc1nc2cc(/C=C/C(=O)NO)c(F)cc2c(=O)n1CCc1ccccc1 | 25.9% | 13.2% | 19.7% | 1.61% (active) | 16.9% | -10.1% (active) | -33.5% (active) | 20.3% | 20.6% | 3.45% (active) | -28.7% (active) | -5.84% (active) | 1.28% (active) | – | 2.77% (active) | -2.57% (active) | -57.8% (active) | – | 35%
4 | CCN1CCN(Cc2ccc(Cc3ncc(F)c(-c4cc(F)c5nc(C)n(C(C)C)c5c4)n3)nc2)CC1 | 32.9% | 13.2% | 47.8% | 45.7% | 38.7% | 34.2% | 69.1% | 64.4% | 59.6% | 48.9% | 11.8% | 35.1% | – | 24% | 22.3% | 13.4% | -80.4% (active) | – | –
5 | CCCCCCCC(=O)SCC/C=C/[C@@H]1CC(=O)NCc2nc(co2)C2=N[C@@](C)(CS2)C(=O)N[C@@H](C(C)C)C(=O)O1 | 0.603% (active) | 2.22% (active) | 9.15% (active) | -61.2% (active) | 9.75% (active) | -93.5% (active) | -68% (active) | – | 16.2% | 12.6% | -13.5% (active) | -18.6% (active) | -27.5% (active) | -50.8% (active) | 19.3% | 3.84% (active) | -97.2% (active) | – | -3.78% (active)
6 | C[C@@H](NC(=O)c1ncnc(N)c1Cl)c1ncc(C(=O)Nc2cc(C(F)(F)F)c(Cl)cn2)s1 | 86.4% | 20.1% | 94.7% | 75.9% | 93.7% | 51.2% | -0.831% (active) | 9.63% (active) | 101% | 82.6% | 52.8% | 77.4% | 74.5% | 74.2% | 78.5% | 70.8% | 36.5% | 59.6% | –
7 | COc1ccc(-c2cnc(-c3ccc(Cl)cc3)[nH]2)cc1OC | 100% | 97.6% | 96% | 102% | 81.3% | 97.4% | 94.6% | 104% | 117% | 91.6% | 95.4% | 139% | 103% | 121% | -55.7% (active) | 106% | 110% | 90.6% | –
8 | N#CC[C@H](C1CCCC1)n1cc(-c2ncnc3[nH]ccc23)cn1 | 89.7% | 62.9% | 90.7% | 63.9% | 59% | 84.8% | 82% | 79.9% | 82.7% | 66.3% | 26.8% | 41.5% | 52.1% | 34.9% | 58.5% | 56.1% | 55.3% | 64% | –
9 | CC[C@@H]1C(=O)N(C)c2cnc(Nc3ccc(C(=O)NC4CCC(N5CCN(CC6CC6)CC5)CC4)cc3OC)nc2N1C(C)C (some centres not stated) | 2.76% (active) | -25.9% (active) | 25.9% | -16.3% (active) | 9.7% (active) | -96.5% (active) | -47.3% (active) | -72.3% (active) | 21.2% | 7.06% (active) | -52.3% (active) | 19.9% | -3.77% (active) | 10.6% | 0.0303% (active) | -19.6% (active) | -72.1% (active) | -51.8% (active) | –
10 | Cc1c(NC(=O)OC[C@@H]2COCCN2)cn2ncnc(Nc3ccc4c(cnn4Cc4cccc(F)c4)c3)c12 | 4.13% (active) | -6.28% (active) | 6.8% (active) | -6.22% (active) | 9.24% (active) | -46.4% (active) | -14.7% (active) | -10.1% (active) | 4.4% (active) | 0.74% (active) | -40.5% (active) | -7.43% (active) | -0.373% (active) | – | 6.97% (active) | 1.8% (active) | -11% (active) | -68.8% (active) | –
11 | O=C(Cc1ccc(/C=C/C(=O)c2ncc[nH]2)cc1)Nc1ccc(S(F)(F)(F)(F)F)cc1 | 34.2% | -25.7% (active) | 75.9% | 37% | 58.9% | 98.4% | 86.7% | – | 96.9% | 80.3% | 60.7% | 107% | 95.8% | 81.7% | 41.9% | 53.4% | -59% (active) | 88.3% | –
12 | Cc1ccc(C(=O)Nc2ccc(CN3CCN(C)CC3)c(C(F)(F)F)c2)cc1C#Cc1cnc2cccnn12 | -83.1% (active) | -69.8% (active) | -98.3% (active) | -98.5% (active) | -64.1% (active) | -98.8% (active) | -89.1% (active) | -97% (active) | -84.4% (active) | -92.8% (active) | -93.6% (active) | -98.7% (active) | -100% (active) | -99.9% (active) | -29.5% (active) | -62.3% (active) | -94% (active) | -96.8% (active) | –
13 | CS(=O)(=O)N1CCN(Cc2cc3nc(-c4cccc5[nH]ncc45)nc(N4CCOCC4)c3s2)CC1 | 19.3% | 11.4% | 34.9% | 34% | 18.2% | 33.5% | -14.2% (active) | 10.6% | 19.9% | 17.2% | -14.7% (active) | 0.78% (active) | 6.84% (active) | 7.35% (active) | 36.3% | 12.3% | – | -47.6% (active) | –
14 | COc1ccc(-c2ccc3ncc4c(c3c2)n(-c2ccc(N3CCNCC3)c(C(F)(F)F)c2)c(=O)n4C)cn1 | -78.6% (active) | -78.2% (active) | -74.2% (active) | -85.5% (active) | -84.1% (active) | -92.4% (active) | -74.7% (active) | -76.6% (active) | -77.1% (active) | -80.7% (active) | -90.9% (active) | -90.2% (active) | -97.5% (active) | -94.8% (active) | -47.1% (active) | -50.8% (active) | -82% (active) | -79.2% (active) | –
15 | Cn1cnc(-c2cc3nccc(Oc4ccc(NC(=S)NC(=O)Cc5ccccc5)cc4F)c3s2)c1 | 85.3% | 62.6% | 96.6% | 79.7% | 81.3% | 76.7% | 93.8% | 98.3% | 109% | 54.1% | 72.2% | 85.1% | 80.4% | 80.8% | 58.6% | 69.4% | 94.5% | 62.9% | –
16 | O=c1[nH]c(N2CCOCC2)nc2scc(-c3ccccc3)c12 | 99% | 86.8% | 106% | 69.5% | 94.6% | 98.7% | 99.2% | 110% | 53.3% | 107% | 83.1% | 86.6% | – | – | 101% | 90.5% | 100% | 104% | 81.8%
17 | CCCCCC(=O)OCc1ccc(Cl)c(Cl)c1 | 109% | 109% | 105% | 98.2% | 96.3% | 108% | 106% | 111% | 116% | 111% | 90.5% | 104% | 107% | 103% | 109% | 98.7% | 96% | 92.6% | –
18 | CNC(=O)c1c(C)oc2cc(Oc3ncnc4cc(OC)c(OC)cc34)ccc12 | 109% | 98.4% | 97.5% | 58.9% | 84.9% | 121% | 104% | – | 113% | 107% | 66% | 98.9% | 104% | 82.2% | 86.2% | 85.6% | 96.5% | – | –
19 | Nc1nc(N)c2cc(CNc3ccc(C(=O)NC(CC(=O)O)C(=O)O)cc3)ccc2n1 (configuration not stated) | 36.9% | 19.8% | 43.4% | 38.1% | 31.2% | 21.8% | 3.72% (active) | 54.3% | 43.2% | 15.5% | 35.8% | 61.2% | 25.9% | – | 23% | 32.8% | 15.2% | 19.1% | 72.3%
20 | CC(N)C(Cc1ccccc1)c1ccc(Cl)cc1 (configuration not stated) | 101% | 76.8% | 92% | 86.4% | 68% | 93.3% | 93.2% | 96.7% | 91.6% | 90.7% | 65.4% | 89.5% | 97% | 79.1% | 91.2% | 76.4% | 90.1% | – | –
21 | O=C(Cn1c(=O)ccn(CCCCCCCCOc2ccc(Br)cc2)c1=O)Nc1ccc(Oc2ccc(Cl)cc2)cc1 | 80.4% | 66% | 78.7% | 74.1% | 44.6% | 28.7% | 36.1% | 72.8% | 50.6% | 67.1% | 32.7% | 69.6% | – | – | 54.6% | 47.6% | 51.1% | 54.8% | 71%
